Test [1] in a line: qHTS assay to identify aromatase inhibitors - cell viability counter screen (AID 743084;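 also: cells stimulated with testosterone during compound exposure; nearly all actives have a fitted effect of over 55% in size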). (In general: qHTS replaces the single test concentration by a dilution series.)
Test [2] addresses Aryl hydrocarbon receptor (Homo sapiens) (UniProt P35869). Kind of test: qHTS assay to identify small molecule that activate the aryl hydrocarbon receptor (AhR) signaling pathway (AID 743085). Also: nearly all actives have a fitted effect of over 15% in size. Also: potency is read from the fitted curve at half-maximal effect.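 As to activation: HG2L7.5c1 human HepG2 liver cells with stably integrated DRE-driven firefly reporter; series mostly up to about 70 µM.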 The method, boiled down: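 Reporter assay in engineered HepG2 line HG2L7.5c1, whose plasmid carries twenty dioxin responsive elements upstream of firefly luciferase. Treatment lasted 24 h at 37C; ONE-Glo luminescence gauged induction.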

Test [3] is described as follows: qHTS assay to identify small molecule that activate the aryl hydrocarbon receptor (AhR) signaling pathway - cell viability counter screen (AID 743086).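 Also: HepG2 liver cells carrying the AhR DRE luciferase reporter; series mostly up to about 70 µM; nearly all actives have a fitted effect of over 45% in size.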 An outline of the steps: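 HepG2-AhR-luc (HG2L7.5c1) cells, 4000/well, were preincubated 5 h at 37C, exposed to compound in qHTS format for 24 hr at 37C, then given CellTiter-Fluor for 30 min; viability was read as fluorescence in the reporter wells.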

The target of test [4] is Peroxisome proliferator-activated receptor gamma (Homo sapiens) (UniProt P37231). Kind of test: qHTS assay to identify small molecule agonists of the peroxisome proliferator-activated receptor gamma (PPARg) signaling pathway (AID 743094; active = well fitted activation curve with a large enough effect in the signal ratio in the repeat runs, not every such curve was filed as active; the % refers to the signal ratio). The method, boiled down: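 HEK293H PPARg-bla cells, 5 h settle at 37C/5% CO2; compound (DMSO) 17 h, 37C; B/G FRET substrate 1 h RT; fluorescence intensity read-out. qHTS format.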

Test [5] in a line: qHTS assay to identify small molecule antagonists of the peroxisome proliferator-activated receptor gamma (PPARg) signaling pathway - cell viability counter screen (AID 743194). Also: nearly all actives have a fitted effect of over 55% in size. An outline of the steps: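 PPARg-UAS-bla HEK293H cells were plated, rested 5 h at 37 C, then treated with compounds plus rosiglitazone (50 nM final) for 17 h at 37 C; viability was then read by CellTiter-Glo luminescence after 30 min at room temperature.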

A short description of test [6]: qHTS assay for small molecule agonists of the antioxidant response element (ARE) signaling pathway (AID 743202; active = well fitted activation curve with a large enough effect in the signal ratio in the repeat runs, not every such curve was filed as active; the % refers to the signal ratio). An outline of the steps: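 Steps: seed ARE-bla HepG2 cells (2,000/well); incubate 5 h at 37 C; add compounds by pin tool; incubate 16 h at 37 C; add FRET substrate; read fluorescence after 2 h at RT.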
Test [7] in a line: qHTS assay for small molecule agonists of the antioxidant response element (ARE) signaling pathway - cell viability counter screen (AID 743203; calls by dose curve; also: nearly all actives have a fitted effect of over 55% in size). The method, boiled down:
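Luminescence read-out (CellTiter-Glo, 30 min at room temperature) measured cell viability in the same wells as the ARE beta-lactamase reporter. HepG2 ARE-bla cells were treated with compounds for 16 hrs at 37C/5% CO2.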

Test [8] is described as follows: qHTS assay for small molecule activators of the heat shock response signaling pathway - cell viability counter screen (AID 743209). Also: nearly all actives have a fitted effect of over 50% in size. The method, boiled down: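 HSE-bla HeLa; 1500 cells/well; overnight 37 C, 5% CO2; compound 5 h 37 C; LiveBLAzer B/G substrate 2.5 h RT; CellTiter-Glo 30 min RT; luminescence.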
The nature of test [9]: qHTS assay for small molecule activators of the heat shock response signaling pathway (AID 743210; active = well fitted activation curve with a large enough effect in the signal ratio in the repeat runs, with a control signal flat, not every such curve was filed as active; the % refers to the signal ratio;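 also: HeLa cells with beta-lactamase reporter driven by heat shock elements; series mostly up to about 63 µM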). An outline of the steps:
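Activation of heat shock element-controlled beta-lactamase expression is measured in HeLa cells by LiveBLAzer FRET fluorescence, with compound exposure lasting 5 h at 37 C and substrate loading 2.5 h at room temperature.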

Test [10] in a line: qHTS assay to identify small molecule agonists of the peroxisome proliferator-activated receptor delta (PPARd) signaling pathway - cell viability counter screen (AID 743211). Also: nearly all actives have a fitted effect of over 55% in size. An outline of the steps: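 Multiplexed format: after the 2 h room-temperature LiveBLAzer B/G FRET step, CellTiter-Glo was added to the same wells. Luminescence after 30 min gave cell viability; compound exposure was 17 h at 37C.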

The target of test [11] is Peroxisome proliferator-activated receptor delta (Homo sapiens) (UniProt Q03181). Kind of test: qHTS assay to identify small molecule agonists of the peroxisome proliferator-activated receptor delta (PPARd) signaling pathway (AID 743212; calls by dose curve). An outline of the steps:
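Cells expressing a UAS-driven beta-lactamase reporter (PPARd-bla HEK293H) were given test compounds after a 5 h settle and kept at 37 C. Reporter activity was then measured as FRET fluorescence using LiveBLAzer B/G substrate.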

The nature of test [12]: qHTS assay to identify small molecule antagonists of the peroxisome proliferator-activated receptor delta (PPARd) signaling pathway - cell viability counter screen (AID 743213). Also: nearly all actives have a fitted effect of over 50% in size. An outline of the steps:
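PPARd-bla HEK293H cells (3000/well) got compound plus 300 nM L165041 agonist for 17 h at 37 C. Viability in the same wells came from CellTiter-Glo luminescence after 30 min at room temperature.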

Test [13] concerns the target Peroxisome proliferator-activated receptor delta (Homo sapiens) (UniProt Q03181). Kind of test: qHTS assay to identify small molecule antagonists of the peroxisome proliferator-activated receptor delta (PPARd) signaling pathway (AID 743215; active = well fitted inhibition curve with a large enough effect in the signal ratio in the repeat runs, not every such curve was filed as active; the % refers to the signal ratio;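 also: cells stimulated with agonist L165041 at 300 nM final during compound exposure; series mostly up to about 62 µM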). An outline of the steps: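 HEK293H GeneBLAzer PPARd UAS-bla reporter cells; cpd + L165041 300 nM final, 17 h 37 C; LiveBLAzer B/G FRET substrate 2 h RT; fluorescence intensity read-out. Antagonist mode.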

The nature of test [14]: qHTS assay to identify small molecule agonists of the farnesoid-X-receptor (FXR) signaling pathway - cell viability counter screen (AID 743218). Also: nearly all actives have a fitted effect of over 45% in size. The method, boiled down: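 Luminescence from CellTiter-Glo, read after 30 min at RT, reports viability of GeneBLAzer FXR-UAS-bla HEK 293T cells treated 16 h with compounds in the wells used for the beta-lactamase reporter.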
In test [15] the target is Vitamin D3 receptor (Homo sapiens) (UniProt P11473). Kind of test: qHTS assay to identify small molecule agonists of the vitamin D receptor (VDR) signaling pathway (AID 743222; calls by dose curve). The method, boiled down: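 Beta-lactamase reporter readout (LiveBLAzer B/G FRET, 2 h RT) in VDR-bla cells after 16 h compound treatment at 37C, 5% CO2; cells pre-incubated 4 h before pin transfer of DMSO solutions.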

The target is the same in test [16]. Kind of test: qHTS assay to identify small molecule antagonists of the vitamin D receptor (VDR) signaling pathway (AID 743223; active = well fitted inhibition curve with a large enough effect in the signal ratio in the repeat runs, not every such curve was filed as active; the % refers to the signal ratio). An outline of the steps:
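After VDR-bla cells are plated and left 4 h at 37C, DMSO-dissolved compounds and 3 nM (final) calcitriol agonist are added. Incubation continues 16 h at 37C; FRET beta-lactamase substrate then develops 2 h at room temperature.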

Test [17] can be described thus: qHTS assay to identify small molecule antagonists of the farnesoid-X-receptor (FXR) signaling pathway - cell viability counter screen (AID 743221; active = well fitted cell-killing curve with a large enough effect in the repeat runs, not every such curve was filed as active; also: nearly all actives have a fitted effect of over 50% in size). The method, boiled down: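 CellTiter-Glo, 30 min RT, luminescence; same wells as the LiveBLAzer FRET read. Cells: FXR-UAS-bla HEK 293T. Treatment: compound with chenodeoxycholic acid 50 uM final, 16 h at 37 C.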
In test [18] the target is Bile acid receptor (Homo sapiens) (UniProt Q96RI1). Kind of test: qHTS assay to identify small molecule antagonists of the farnesoid-X-receptor (FXR) signaling pathway (AID 743217; active = well fitted inhibition curve with a large enough effect in the signal ratio in the repeat runs, not every such curve was filed as active; the % refers to the signal ratio). The method, boiled down:
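Read-out: beta-lactamase FRET fluorescence (LiveBLAzer B/G substrate, 2 h, room temperature) in GeneBLAzer FXR-UAS-bla HEK 293T cells. Compounds were co-dosed with 50 uM chenodeoxycholic acid (final) and incubated 16 h at 37 °C.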

The target is the same in test [19]. Kind of test: qHTS assay to identify small molecule agonists of the farnesoid-X-receptor (FXR) signaling pathway (AID 743220; active = well fitted activation curve with a large enough effect in the signal ratio in the repeat runs, not every such curve was filed as active; the % refers to the signal ratio). An outline of the steps: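 FXR-UAS-bla HEK 293T cells carrying a UAS-driven beta-lactamase reporter were plated for 5 h at 37C/5% CO2, then exposed to DMSO-dissolved Tox21 10K compounds for 16 h at 37C. A LiveBLAzer B/G FRET substrate was loaded for 2 h at room temperature before fluorescence reading.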

Records with an inconclusive call do not appear. Active and inactive are the calls of the source. Unless noted, calls follow the shape of the dose curve; as a rule, active = well fitted curve in the direction sought with a large enough effect in the repeat runs; inconclusive = weak or mixed curves; inactive = no such curve, though single readings can be large; an effect the other way counts as inactive or inconclusive.

Sequence of Peroxisome proliferator-activated receptor delta (Homo sapiens) (Q03181 whole entry, looked up): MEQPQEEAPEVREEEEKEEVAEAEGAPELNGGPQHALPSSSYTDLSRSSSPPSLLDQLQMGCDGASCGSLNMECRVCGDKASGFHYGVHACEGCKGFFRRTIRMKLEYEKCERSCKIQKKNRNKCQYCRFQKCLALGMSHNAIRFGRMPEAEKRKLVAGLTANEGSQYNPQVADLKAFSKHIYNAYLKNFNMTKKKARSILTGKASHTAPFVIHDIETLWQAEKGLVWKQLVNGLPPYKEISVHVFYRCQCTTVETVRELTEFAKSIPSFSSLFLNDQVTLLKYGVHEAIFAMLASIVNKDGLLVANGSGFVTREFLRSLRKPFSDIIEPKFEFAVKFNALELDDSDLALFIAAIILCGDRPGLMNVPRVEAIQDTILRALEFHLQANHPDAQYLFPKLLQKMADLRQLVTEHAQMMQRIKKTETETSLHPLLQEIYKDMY
Sequence of Vitamin D3 receptor (Homo sapiens) (P11473 whole entry, looked up): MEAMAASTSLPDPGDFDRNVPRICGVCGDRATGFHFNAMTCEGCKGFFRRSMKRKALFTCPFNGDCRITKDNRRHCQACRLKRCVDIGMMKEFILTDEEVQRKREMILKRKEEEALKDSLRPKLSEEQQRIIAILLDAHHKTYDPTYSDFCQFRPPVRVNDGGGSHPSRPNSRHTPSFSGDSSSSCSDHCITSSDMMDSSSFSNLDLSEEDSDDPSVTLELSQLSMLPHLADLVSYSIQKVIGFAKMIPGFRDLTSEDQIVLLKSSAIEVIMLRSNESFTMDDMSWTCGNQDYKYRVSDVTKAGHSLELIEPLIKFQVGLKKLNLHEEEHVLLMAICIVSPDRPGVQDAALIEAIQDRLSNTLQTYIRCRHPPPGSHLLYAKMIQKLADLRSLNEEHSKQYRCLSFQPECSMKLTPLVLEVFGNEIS
Sequence of Bile acid receptor (Homo sapiens) (Q96RI1 whole entry, looked up): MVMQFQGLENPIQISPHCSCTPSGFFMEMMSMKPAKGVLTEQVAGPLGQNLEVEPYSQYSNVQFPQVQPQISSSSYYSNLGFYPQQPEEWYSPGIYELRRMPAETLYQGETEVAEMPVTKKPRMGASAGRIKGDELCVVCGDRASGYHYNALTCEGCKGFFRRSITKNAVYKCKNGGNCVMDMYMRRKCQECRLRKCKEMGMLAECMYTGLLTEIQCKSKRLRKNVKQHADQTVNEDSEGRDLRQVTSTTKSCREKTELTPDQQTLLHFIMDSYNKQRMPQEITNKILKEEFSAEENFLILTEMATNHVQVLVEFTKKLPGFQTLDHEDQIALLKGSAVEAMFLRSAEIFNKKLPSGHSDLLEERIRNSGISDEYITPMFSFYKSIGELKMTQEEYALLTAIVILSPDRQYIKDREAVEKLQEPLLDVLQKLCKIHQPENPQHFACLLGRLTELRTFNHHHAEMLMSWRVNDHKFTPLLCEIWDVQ
Sequence of Peroxisome proliferator-activated receptor gamma (Homo sapiens) (P37231 whole entry, looked up): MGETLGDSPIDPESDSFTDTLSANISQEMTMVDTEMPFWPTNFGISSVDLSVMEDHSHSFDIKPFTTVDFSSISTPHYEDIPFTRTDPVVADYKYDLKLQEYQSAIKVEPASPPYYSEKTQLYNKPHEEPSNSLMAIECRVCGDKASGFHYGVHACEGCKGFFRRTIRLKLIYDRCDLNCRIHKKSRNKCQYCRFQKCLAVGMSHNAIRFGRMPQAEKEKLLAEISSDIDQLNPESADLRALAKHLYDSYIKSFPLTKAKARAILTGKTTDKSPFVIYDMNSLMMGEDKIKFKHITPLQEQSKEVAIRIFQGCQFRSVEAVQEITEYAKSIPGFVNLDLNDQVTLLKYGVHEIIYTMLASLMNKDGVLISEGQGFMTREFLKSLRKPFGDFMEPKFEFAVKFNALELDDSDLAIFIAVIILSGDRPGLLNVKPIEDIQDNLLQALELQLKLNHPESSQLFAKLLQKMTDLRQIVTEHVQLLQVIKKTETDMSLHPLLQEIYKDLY
Sequence of Aryl hydrocarbon receptor (Homo sapiens) (P35869 whole entry, looked up): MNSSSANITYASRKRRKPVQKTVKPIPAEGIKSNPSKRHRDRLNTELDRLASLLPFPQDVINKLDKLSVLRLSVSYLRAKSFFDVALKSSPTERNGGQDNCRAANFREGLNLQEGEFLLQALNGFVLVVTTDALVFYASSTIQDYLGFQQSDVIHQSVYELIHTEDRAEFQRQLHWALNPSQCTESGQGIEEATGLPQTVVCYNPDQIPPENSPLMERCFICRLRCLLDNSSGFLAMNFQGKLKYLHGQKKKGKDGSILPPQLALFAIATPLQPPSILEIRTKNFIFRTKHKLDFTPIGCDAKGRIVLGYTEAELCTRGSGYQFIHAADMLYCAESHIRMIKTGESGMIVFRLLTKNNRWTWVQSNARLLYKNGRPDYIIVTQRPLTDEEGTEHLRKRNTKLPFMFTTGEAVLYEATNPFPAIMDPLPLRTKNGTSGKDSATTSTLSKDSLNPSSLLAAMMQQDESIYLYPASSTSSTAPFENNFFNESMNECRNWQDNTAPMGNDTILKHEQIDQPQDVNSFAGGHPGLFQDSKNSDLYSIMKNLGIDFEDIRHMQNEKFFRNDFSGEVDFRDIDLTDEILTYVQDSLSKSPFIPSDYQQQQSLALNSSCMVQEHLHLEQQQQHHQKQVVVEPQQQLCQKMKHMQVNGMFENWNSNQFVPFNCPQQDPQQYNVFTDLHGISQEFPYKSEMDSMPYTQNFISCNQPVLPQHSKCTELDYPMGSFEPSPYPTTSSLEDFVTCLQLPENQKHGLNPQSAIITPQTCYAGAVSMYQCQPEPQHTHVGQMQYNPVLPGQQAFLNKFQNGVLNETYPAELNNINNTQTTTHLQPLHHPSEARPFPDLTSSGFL

Take `CCCCCCCC(=O)OC`: the Potency result in test [1], in [2], in test [6], in [9], in [13] and in test [14] was “inactive” each time. Moreover, the outcome in test [3], in test [4], in [5], in [7], in test [8] and in test [10] was inactive. Besides, the outcome in test [11], in [12], in test [15] and in test [16] was inactive.
Consider `CCC(O)OCCCOC` (centres undefined), for which the Potency entry in test [1], in test [2], in test [6], in [9], in [13] and in [14] was “inactive” throughout. For the same molecule, the Potency entry in test [17] is “inactive”. The outcome in [3], in [4], in [5], in test [7], in [8] and in test [10] was inactive. For the same molecule, the result in [11], in test [15] and in test [16] was inactive.
Regarding `CCCCCCCCCC`, the Potency result in test [1], in test [2], in test [6], in [9], in test [13] and in test [14] was “inactive” each time. Also, in test [17], the Potency entry is “inactive”. Besides, the molecule was called inactive in [3], in [4], in test [5], in [7], in [8] and in [10]. Besides, the result in test [11], in test [12], in [18], in test [19], in test [15] and in [16] was inactive.
On to `CC(C)(N)CO`, for which the Potency entry in test [1], in [2], in test [6], in test [9], in [13] and in test [14] was “inactive” in each case. Also, in test [17], the Potency result was “inactive”. Besides, the outcome in [3], in test [4], in test [5], in test [7], in test [8] and in test [10] was inactive. Besides, the molecule was called inactive in [11], in test [12], in test [18], in [19], in test [15] and in test [16].
In the case of `O=C1CCC(N2C(=O)c3ccccc3C2=O)C(=O)N1` (centres undefined), the Potency result in test [1], in test [2], in test [6], in test [9], in test [13] and in test [14] was “inactive” throughout. Also, the molecule was classed as inactive in test [3], in test [4], in test [5], in [7], in [8] and in [10]. The result in [11] and in [12] was inactive.
For `N[C@@H](Cc1cc(I)c(Oc2cc(I)c(O)c(I)c2)c(I)c1)C(=O)O`, the Potency entry in test [1], in [6], in [9], in [13], in test [14] and in [17] was “inactive” each time. The Potency in [2] is 13.8 µM (active). In addition, the molecule was called inactive in [3], in [4], in test [5], in test [7], in test [8] and in [10]. The result in test [11], in test [12], in [15] and in test [16] was inactive.
As to `O=C(OCCOCCOC(=O)c1ccccc1)c1ccccc1`, the Potency result in [1], in test [2], in [6], in test [9], in test [13] and in [14] was “inactive” throughout. Moreover, the Potency entry in test [17] was “inactive”. For the same molecule, the molecule was called inactive in test [3], in test [4], in [5], in [7], in [8] and in [10]. Further, the molecule was called inactive in test [11], in [12], in test [18], in [19], in test [15] and in test [16].
As for `Fc1ccc(Br)cc1`, the Potency result in [1], in test [2], in test [6], in test [9] and in test [14] was “inactive” throughout. Besides, the outcome in test [3], in [4], in test [5], in test [7], in test [8] and in test [10] was inactive. The molecule was classed as inactive in [12], in test [15] and in [16].

The record behind these values is PubChem BioAssay (Tox21).
